# Reference: PubChem BioAssay (EPA / NIEHS)
# Records with an inconclusive call do not appear. Calls of active or inactive are those of the source. Rule for the calls, unless noted: active = hit-call score of the fitted dose curve at least 0.9, where 1 is the maximum; inactive = score below 0.9.
# Legend:
# [1] = target: Paired box protein Pax-6 (Homo sapiens) (UniProt P26367); assay: ATG_Pax6_CIS: Attagene CIS-FACTORIAL HepG2 Assay for human Paired Box 6 (PAX6) (AID 2282956); conditions: HepG2 CIS-FACTORIAL PAX6 reporter transcription, RNA readout; actives raise or lower the signal
# In short: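 Readout: reporter transcript fluorescence after RT-PCR and capillary electrophoresis. Cells: HepG2, transiently transfected with cis-regulated MRTUs. Exposure 24 h. Gain or loss of signal fitted bidirectionally relative to DMSO.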
# [2] = ATG_PXRE_CIS: Attagene CIS-FACTORIAL HepG2 Assay for human Pregnane X Receptor Element (PXRE) (AID 2282957); conditions: HepG2 Attagene CIS-FACTORIAL PXRE reporter, mRNA; actives raise or lower the signal
# In short: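 Endogenous transcription factor activity in HepG2 was gauged through induction of reporter mRNA driven by a cis-regulating promoter element, sampled 24 h post-treatment. Activity was fitted in both directions against DMSO negative control.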
# [3] = ATG_PPRE_CIS: Attagene CIS-FACTORIAL HepG2 Assay for human Peroxisome Proliferator-activated Response Element (PPRE) (AID 2282958); conditions: HepG2 PPRE cis-element reporter, Attagene transcription factor profiling; actives raise or lower the signal
# In short: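 HepG2 cells transiently transfected with multiplexed cis-element reporter units measure endogenous transcription factor activity. After 24 h compound exposure, reporter mRNA is quantified by RT-PCR, 6-FAM labeling, HpaI digestion and capillary electrophoresis; bidirectional fits are made against DMSO baseline.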
# [4] = ATG_RORE_CIS: Attagene CIS-FACTORIAL HepG2 Assay for human RAR-related Orphan Receptor Element (RORE) (AID 2282959); conditions: HepG2 Attagene cis-factorial RORE reporter, mRNA; actives raise or lower the signal
# In short: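 HepG2 cells transiently transfected with multiple cis-element reporter transcription units, exposed to chemical for 24 h. Reporter mRNA quantified by RT-PCR, 6-FAM primer-extension labeling, HpaI digestion and capillary electrophoresis; bidirectional fit versus DMSO baseline.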
# [5] = ATG_Sox_CIS: Attagene CIS-FACTORIAL HepG2 Assay for human SRY-box transcription factor (SOX) (AID 2282960); conditions: HepG2 Attagene cis-factorial SOX reporter, mRNA; actives raise or lower the signal
# In short: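 HepG2 cells transiently transfected with cis-element-driven multiple reporter transcription units, dosed 24 h; reporter mRNA measured by RT-PCR, FAM labelling, HpaI digestion and capillary electrophoresis. Bidirectional fit versus DMSO baseline.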
# [6] = target: Transcription factor Sp1 (Homo sapiens) (UniProt P08047); assay: ATG_Sp1_CIS: Attagene CIS-FACTORIAL HepG2 Assay for human Specificity Protein 1 (Sp1) (AID 2282961); conditions: HepG2 Sp1 cis-reporter transcription, actives raise or lower the signal
# In short: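 HepG2 cells transiently transfected with multiple reporter transcription units driven by cis-regulatory elements; Sp1-responsive reporter mRNA measured 24 h after dosing by RT-PCR and capillary electrophoresis fluorescence, fitted bidirectionally against DMSO baseline.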
# [7] = ATG_SREBP_CIS: Attagene CIS-FACTORIAL HepG2 Assay for human Sterol Regulatory Element Binding (SREBP) (AID 2282962); conditions: HepG2 Attagene cis-factorial SREBP reporter, mRNA; actives raise or lower the signal
# In short: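 Readout: fluorescent reporter-transcript peaks resolved by capillary electrophoresis after RT-PCR. Cells were human HepG2 carrying transfected cis-promoter reporter constructs, dosed for 24 h. Gain or loss of signal was fitted against DMSO controls.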
# [8] = target: Signal transducer and activator of transcription 3 (Homo sapiens) (UniProt P40763); assay: ATG_STAT3_CIS: Attagene CIS-FACTORIAL HepG2 Assay for human Signal Transducer and Activator of Transcription 3 (STAT3) (AID 2282963); conditions: HepG2, Attagene cis-factorial STAT3 reporter transcription; actives raise or lower the signal
# In short: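 HepG2, MRTU-transfected, 24 h dosing. RNA → RT → PCR → FAM label → HpaI → CE. Bidirectional fit vs DMSO.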
# [9] = ATG_TA_CIS: Attagene CIS-FACTORIAL HepG2 Assay for human TA Basal Promoter (AID 2282964); conditions: HepG2 Attagene CIS-factorial TA basal promoter reporter; actives raise or lower the signal
# In short: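 Multiplexed mRNA reporter assay, HepG2, 24 h. Reporter cDNA amplified, 6-FAM primer-extended, HpaI-cut, CE-sized; DMSO = negative control and baseline.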
# [10] = ATG_TCF_b_cat_CIS: Attagene CIS-FACTORIAL HepG2 Assay for human T-Cell-Factor with beta-catenin (TCF/b-cat) (AID 2282965); conditions: HepG2 TCF/beta-catenin cis-reporter transcription, actives raise or lower the signal
# In short: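 In this cis-format system, transfected HepG2 cells report endogenous transcription factor activity. Readout after 24 h exposure is reporter transcript abundance from RT-PCR and capillary electrophoresis, analysed for gain or loss of signal versus DMSO.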
# [11] = ATG_TAL_CIS: Attagene CIS-FACTORIAL HepG2 Assay for human TAL Basal Promoter (AID 2282966); conditions: HepG2 Attagene cis-factorial TAL promoter reporter; actives raise or lower the signal;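 note: background control endpoint measuring basal TAL promoter reporter mRNA not a specific factor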
# In short: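 Endogenous transcription-factor activity is sensed in HepG2 cells through transfected cis-promoter reporter constructs. After 24 h dosing, reporter transcripts are quantified by RT-PCR and capillary electrophoresis. Gain or loss of signal is fitted relative to DMSO.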
# [12] = ATG_VDRE_CIS: Attagene CIS-FACTORIAL HepG2 Assay for human Vitamin D Receptor Element (VDRE) (AID 2282968); conditions: HepG2 VDRE cis-reporter transcription, actives raise or lower the signal
# In short: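 Steps: transfect HepG2 with multiple reporter transcription units; dose chemicals 24 h; isolate RNA; RT-PCR; label with 6-FAM primer extension; HpaI digest; capillary electrophoresis. Curves fitted both directions against DMSO.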
# [13] = target: Estrogen receptor (Homo sapiens) (UniProt P03372); assay: ATG_ERa_TRANS: Attagene TRANS-FACTORIAL HepG2 Assay for human Estrogen Receptor alpha (ERa) (AID 2282970; active = hit-call score of the fitted dose curve at least 0.9, where 1 is the maximum); conditions: HepG2 Attagene TRANS ERa GAL4 reporter, mRNA
# In short: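 Transfected HepG2 cells carrying GAL4-UAS-driven reporter units were dosed for 24 hours. Total RNA was reverse-transcribed, reporter sequences PCR-amplified, FAM-labelled, HpaI-digested and resolved by capillary electrophoresis. Increases over DMSO control defined activity.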
# [14] = target: Steroid hormone receptor ERR1 (Homo sapiens) (UniProt P11474); assay: ATG_ERRa_TRANS: Attagene TRANS-FACTORIAL HepG2 Assay for human Estrogen-Related Receptor alpha (ERRa) (AID 2282971; active = hit-call score of the fitted dose curve at least 0.9, where 1 is the maximum); conditions: HepG2 Attagene TRANS reporter, ERRa transactivation
# In short: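 HepG2 cells were transiently transfected with multiple GAL4-UAS reporter units, then dosed with compound for 24 h. Total RNA was reverse-transcribed, reporter cDNA PCR-amplified and fluorescently labelled, and fragments resolved by capillary electrophoresis; induction was compared with DMSO.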
# [15] = target: X-box-binding protein 1 (Homo sapiens) (UniProt P17861); assay: ATG_Xbp1_CIS: Attagene CIS-FACTORIAL HepG2 Assay for human X-box Binding Protein 1 (XBP1) (AID 2282972); conditions: HepG2 XBP1 cis-element reporter, Attagene multiplex; actives raise or lower the signal
# In short: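 Read-out: fluorescent reporter mRNA fragments resolved by capillary electrophoresis after RT-PCR. Human HepG2 liver cells carried transfected cis-promoter reporter units and were exposed to chemicals for 24 hours. Gain or loss of signal fitted relative to DMSO baseline.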
# [16] = ATG_GAL4_TRANS: Attagene TRANS-FACTORIAL HepG2 Assay for GAL4 (Internal Marker) (AID 2282976; active = hit-call score of the fitted dose curve at least 0.9, where 1 is the maximum); conditions: HepG2 Attagene TRANS GAL4 internal marker reporter
# In short: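 Fluorescence from capillary electrophoresis of labelled RT-PCR products quantifies reporter mRNA induction after 24 h dosing of HepG2 cells carrying transfected GAL4-UAS reporter transcription units. Vehicle DMSO serves as baseline.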
# [17] = target: Estrogen-related receptor gamma (Homo sapiens) (UniProt P62508); assay: ATG_ERRg_TRANS: Attagene TRANS-FACTORIAL HepG2 Assay for human Estrogen-Related Receptor gamma (ERRg) (AID 2282977; active = hit-call score of the fitted dose curve at least 0.9, where 1 is the maximum;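 note: hits increase reporter signal over DMSO so potencies reflect activators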); conditions: HepG2 Attagene TRANS reporter, ERRg transactivation
# In short: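 Induction of reporter transcripts through a chimeric NR-Gal4 protein is quantified in transfected human HepG2 liver cells after 24 h chemical exposure, using RT-PCR with capillary electrophoresis detection and DMSO as baseline.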
# [18] = ATG_TGFb_CIS: Attagene CIS-FACTORIAL HepG2 Assay for human Transforming Growth Factor (TGF) (AID 2282967); conditions: HepG2 Attagene CIS TGFb reporter, mRNA transcription; actives raise or lower the signal
# In short: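 Transcript-level reporter readout: HepG2 transfectants, 24 h exposure, RNA to cDNA, reporter-specific PCR, fluorescent primer extension, capillary sizing against ROX standards. Gain- or loss-of-signal relative to DMSO.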
# [19] = ATG_M_19_TRANS: Attagene TRANS-FACTORIAL HepG2 Assay for M19 Transcription Factor (Internal Marker) (AID 2282974; active = hit-call score of the fitted dose curve at least 0.9, where 1 is the maximum); conditions: HepG2 Attagene TRANS-FACTORIAL M19 internal marker reporter
# In short: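 HepG2 cells transiently transfected with multiple GAL4-UAS reporter transcription units were exposed to chemicals for 24 h. Reporter mRNA was read by RT-PCR, 6-FAM primer extension, HpaI digestion and capillary electrophoresis; gain of signal fitted relative to DMSO.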
# Signal transducer and activator of transcription 3 (Homo sapiens), sequence (P40763 whole entry, looked up): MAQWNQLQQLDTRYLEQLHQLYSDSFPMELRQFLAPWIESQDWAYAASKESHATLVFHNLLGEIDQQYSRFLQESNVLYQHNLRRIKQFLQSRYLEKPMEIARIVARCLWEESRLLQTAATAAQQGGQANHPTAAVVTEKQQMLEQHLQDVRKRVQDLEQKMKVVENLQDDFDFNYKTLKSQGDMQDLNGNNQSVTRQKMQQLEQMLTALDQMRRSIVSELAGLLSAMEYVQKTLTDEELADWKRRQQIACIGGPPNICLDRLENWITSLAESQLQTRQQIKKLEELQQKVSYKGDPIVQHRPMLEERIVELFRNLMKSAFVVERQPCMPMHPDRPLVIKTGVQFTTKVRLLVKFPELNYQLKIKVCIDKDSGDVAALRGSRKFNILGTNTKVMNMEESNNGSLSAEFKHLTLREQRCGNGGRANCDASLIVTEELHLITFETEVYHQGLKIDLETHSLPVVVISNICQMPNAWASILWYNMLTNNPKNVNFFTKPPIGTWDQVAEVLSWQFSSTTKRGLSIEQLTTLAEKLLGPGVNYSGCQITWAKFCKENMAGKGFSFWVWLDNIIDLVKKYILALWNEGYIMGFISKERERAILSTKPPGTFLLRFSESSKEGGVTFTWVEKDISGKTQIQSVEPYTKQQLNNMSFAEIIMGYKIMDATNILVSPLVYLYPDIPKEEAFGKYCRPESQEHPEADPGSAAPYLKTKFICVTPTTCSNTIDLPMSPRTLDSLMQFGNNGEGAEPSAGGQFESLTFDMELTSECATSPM
# Transcription factor Sp1 (Homo sapiens), sequence (P08047 whole entry, looked up): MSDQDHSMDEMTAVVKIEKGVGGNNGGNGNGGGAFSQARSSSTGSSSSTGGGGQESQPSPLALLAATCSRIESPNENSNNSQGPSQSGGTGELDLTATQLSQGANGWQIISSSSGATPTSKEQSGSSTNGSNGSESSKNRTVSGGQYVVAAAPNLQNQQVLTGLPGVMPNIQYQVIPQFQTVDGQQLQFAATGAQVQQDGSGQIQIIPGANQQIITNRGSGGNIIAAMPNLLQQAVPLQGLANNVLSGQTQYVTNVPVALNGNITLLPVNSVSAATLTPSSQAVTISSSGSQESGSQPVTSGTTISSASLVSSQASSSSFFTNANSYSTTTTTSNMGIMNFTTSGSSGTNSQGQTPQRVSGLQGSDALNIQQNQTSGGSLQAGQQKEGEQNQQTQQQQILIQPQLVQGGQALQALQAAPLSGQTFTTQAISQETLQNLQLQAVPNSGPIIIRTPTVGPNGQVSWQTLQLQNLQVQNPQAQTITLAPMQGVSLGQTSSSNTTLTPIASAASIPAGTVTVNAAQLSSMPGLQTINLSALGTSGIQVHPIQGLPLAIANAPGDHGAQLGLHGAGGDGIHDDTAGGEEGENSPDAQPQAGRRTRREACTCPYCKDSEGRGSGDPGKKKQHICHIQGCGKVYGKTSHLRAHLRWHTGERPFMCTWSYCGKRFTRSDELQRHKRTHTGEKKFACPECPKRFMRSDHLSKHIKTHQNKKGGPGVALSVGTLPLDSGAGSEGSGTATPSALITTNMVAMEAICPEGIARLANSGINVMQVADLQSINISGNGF
# X-box-binding protein 1 (Homo sapiens), sequence (P17861 whole entry, looked up, the tested form may be a part): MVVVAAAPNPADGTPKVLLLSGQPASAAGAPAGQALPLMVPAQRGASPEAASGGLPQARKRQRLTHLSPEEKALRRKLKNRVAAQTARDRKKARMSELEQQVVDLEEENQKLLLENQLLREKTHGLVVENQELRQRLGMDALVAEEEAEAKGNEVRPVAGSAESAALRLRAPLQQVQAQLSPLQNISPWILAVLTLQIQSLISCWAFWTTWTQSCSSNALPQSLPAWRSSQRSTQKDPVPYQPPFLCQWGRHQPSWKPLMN
# Estrogen receptor (Homo sapiens), sequence (P03372 whole entry, looked up, the tested form may be a part): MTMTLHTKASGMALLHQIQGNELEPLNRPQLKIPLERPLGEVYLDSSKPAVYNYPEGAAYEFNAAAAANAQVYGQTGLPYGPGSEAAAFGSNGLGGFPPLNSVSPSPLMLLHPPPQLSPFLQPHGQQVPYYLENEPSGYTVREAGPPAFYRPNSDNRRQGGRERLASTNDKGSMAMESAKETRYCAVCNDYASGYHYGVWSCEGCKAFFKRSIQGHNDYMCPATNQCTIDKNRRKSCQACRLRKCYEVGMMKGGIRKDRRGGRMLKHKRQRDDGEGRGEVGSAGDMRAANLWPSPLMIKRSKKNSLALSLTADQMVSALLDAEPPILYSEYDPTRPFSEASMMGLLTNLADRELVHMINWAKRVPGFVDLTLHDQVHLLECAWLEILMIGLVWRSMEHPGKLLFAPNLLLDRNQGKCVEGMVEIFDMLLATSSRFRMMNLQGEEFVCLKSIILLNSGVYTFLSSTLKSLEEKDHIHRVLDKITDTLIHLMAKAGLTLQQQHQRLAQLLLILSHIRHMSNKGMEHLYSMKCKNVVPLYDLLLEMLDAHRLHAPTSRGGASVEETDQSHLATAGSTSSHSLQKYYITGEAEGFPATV
# Paired box protein Pax-6 (Homo sapiens), sequence (P26367 whole entry, looked up): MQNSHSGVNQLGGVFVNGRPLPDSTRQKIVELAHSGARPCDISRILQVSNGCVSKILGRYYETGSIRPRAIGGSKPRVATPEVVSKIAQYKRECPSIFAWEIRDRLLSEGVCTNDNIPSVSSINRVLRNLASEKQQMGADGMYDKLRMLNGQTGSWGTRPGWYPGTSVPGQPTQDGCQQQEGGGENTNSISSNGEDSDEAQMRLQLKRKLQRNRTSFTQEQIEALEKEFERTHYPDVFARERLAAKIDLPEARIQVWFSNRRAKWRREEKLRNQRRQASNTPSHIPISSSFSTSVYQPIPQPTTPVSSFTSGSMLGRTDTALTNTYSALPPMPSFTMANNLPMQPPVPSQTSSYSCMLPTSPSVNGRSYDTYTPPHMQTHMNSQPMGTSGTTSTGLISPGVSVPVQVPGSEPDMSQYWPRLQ
# Estrogen-related receptor gamma (Homo sapiens), sequence (P62508 whole entry, looked up, the tested form may be a part): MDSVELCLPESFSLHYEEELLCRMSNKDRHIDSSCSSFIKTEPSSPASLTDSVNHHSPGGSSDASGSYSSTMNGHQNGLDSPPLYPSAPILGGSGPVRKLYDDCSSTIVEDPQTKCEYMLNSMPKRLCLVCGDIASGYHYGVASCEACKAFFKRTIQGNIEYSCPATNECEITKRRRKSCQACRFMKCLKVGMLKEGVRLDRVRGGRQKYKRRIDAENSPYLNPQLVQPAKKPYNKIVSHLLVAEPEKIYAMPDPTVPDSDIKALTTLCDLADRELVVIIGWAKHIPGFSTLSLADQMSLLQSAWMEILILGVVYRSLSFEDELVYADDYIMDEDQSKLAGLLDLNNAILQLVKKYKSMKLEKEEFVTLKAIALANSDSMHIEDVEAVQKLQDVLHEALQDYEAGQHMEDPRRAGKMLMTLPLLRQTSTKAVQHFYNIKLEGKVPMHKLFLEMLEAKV
# Steroid hormone receptor ERR1 (Homo sapiens), sequence (P11474 whole entry, looked up, the tested form may be a part): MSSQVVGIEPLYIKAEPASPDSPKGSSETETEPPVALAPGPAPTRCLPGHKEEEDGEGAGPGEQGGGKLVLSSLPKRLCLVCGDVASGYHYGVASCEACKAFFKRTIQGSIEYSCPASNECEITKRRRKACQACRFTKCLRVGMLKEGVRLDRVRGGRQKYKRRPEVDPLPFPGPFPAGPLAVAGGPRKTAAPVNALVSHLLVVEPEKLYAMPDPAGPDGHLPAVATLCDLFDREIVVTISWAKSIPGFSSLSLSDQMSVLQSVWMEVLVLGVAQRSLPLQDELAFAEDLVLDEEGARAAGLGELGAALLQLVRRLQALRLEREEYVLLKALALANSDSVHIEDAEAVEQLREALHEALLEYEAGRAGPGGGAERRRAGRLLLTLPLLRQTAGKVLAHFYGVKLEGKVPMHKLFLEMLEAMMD
compound,measurement,setting,value
O=C(c1ccccc1)c1ccc(O)c(O)c1O,outcome,[1],inactive
same,AC50,[2],26.9 µM (active)
same,outcome,[3],inactive
same,outcome,[4],inactive
same,outcome,[5],inactive
same,outcome,[6],inactive
same,outcome,[7],inactive
same,outcome,[8],inactive
same,outcome,[9],inactive
same,outcome,[10],inactive
same,outcome,[11],inactive
same,outcome,[12],inactive
same,AC50,[13],27.3 µM (active)
same,outcome,[14],inactive
same,outcome,[15],inactive
same,outcome,[16],inactive
same,outcome,[17],inactive
CCCCCCCC/C=C\CCCCCCCC(=O)OCCO,outcome,[1],inactive
same,AC50,[2],12.8 µM (active)
same,outcome,[3],inactive
same,outcome,[4],inactive
same,outcome,[5],inactive
same,outcome,[6],inactive
same,outcome,[7],inactive
same,outcome,[8],inactive
same,outcome,[9],inactive
same,outcome,[10],inactive
same,outcome,[11],inactive
same,outcome,[18],inactive
same,outcome,[13],inactive
same,outcome,[15],inactive
same,outcome,[19],inactive
C=CC(=O)OCCOC1C2CCC1C1CC=CC12 (stereo unspecified),outcome,[1],inactive
same,outcome,[2],inactive
same,outcome,[3],inactive
same,outcome,[4],inactive
same,outcome,[5],inactive
same,outcome,[6],inactive
same,outcome,[7],inactive
same,outcome,[8],inactive
same,outcome,[9],inactive
same,outcome,[10],inactive
same,outcome,[11],inactive
same,outcome,[18],inactive
same,outcome,[12],inactive
same,outcome,[19],inactive
same,outcome,[16],inactive
Nc1cccc(C(F)(F)F)c1,outcome,[1],inactive
same,outcome,[2],inactive
same,outcome,[3],inactive
same,outcome,[4],inactive
same,outcome,[5],inactive
same,outcome,[6],inactive
same,outcome,[7],inactive
same,outcome,[8],inactive
same,outcome,[9],inactive
same,outcome,[10],inactive
same,outcome,[11],inactive
same,outcome,[18],inactive
same,outcome,[13],inactive
same,outcome,[14],inactive
same,outcome,[17],inactive
COC(F)(F)C(F)(C(F)(F)F)C(F)(F)F,outcome,[1],inactive
same,outcome,[2],inactive
same,outcome,[3],inactive
same,outcome,[4],inactive
same,outcome,[5],inactive
same,outcome,[6],inactive
same,outcome,[7],inactive
same,outcome,[8],inactive
same,outcome,[9],inactive
same,outcome,[10],inactive
same,outcome,[11],inactive
same,outcome,[18],inactive
same,outcome,[12],inactive
same,outcome,[15],inactive
same,outcome,[16],inactive
c1ccc(CCCc2ccncc2)cc1,outcome,[1],inactive
same,AC50,[2],27 µM (active)
same,outcome,[3],inactive
same,outcome,[4],inactive
same,outcome,[5],inactive
same,outcome,[6],inactive
same,outcome,[7],inactive
same,outcome,[8],inactive
same,outcome,[9],inactive
same,outcome,[10],inactive
same,outcome,[11],inactive
same,outcome,[18],inactive
same,outcome,[13],inactive
same,outcome,[15],inactive
O=S(=O)(O)c1ccc2cc(O)c(S(=O)(=O)O)cc2c1,AC50,[1],151 µM (active)
same,outcome,[2],inactive
same,outcome,[3],inactive
same,outcome,[4],inactive
same,outcome,[5],inactive
same,outcome,[6],inactive
same,outcome,[7],inactive
same,outcome,[8],inactive
same,outcome,[9],inactive
same,AC50,[10],66.9 µM (active)
same,outcome,[11],inactive
same,outcome,[18],inactive
same,outcome,[12],inactive
same,AC50,[15],172 µM (active)
same,outcome,[19],inactive
CCCCCC/C=C\CCCCCCCC(=O)O,outcome,[1],inactive
same,outcome,[2],inactive
same,outcome,[3],inactive
same,outcome,[4],inactive
same,outcome,[5],inactive
same,outcome,[6],inactive
same,outcome,[7],inactive
same,outcome,[8],inactive
same,outcome,[9],inactive
same,outcome,[10],inactive
same,outcome,[11],inactive
same,outcome,[12],inactive
same,outcome,[15],inactive
same,outcome,[16],inactive
O=C1CCC(=O)N1Cl,outcome,[1],inactive
same,outcome,[2],inactive
same,outcome,[3],inactive
same,outcome,[4],inactive
same,outcome,[5],inactive
same,outcome,[6],inactive
same,outcome,[7],inactive
same,outcome,[8],inactive
same,outcome,[9],inactive
same,outcome,[10],inactive
same,outcome,[11],inactive
same,outcome,[18],inactive
same,outcome,[12],inactive
same,outcome,[15],inactive
same,outcome,[19],inactive
same,outcome,[16],inactive
